Bioassay records deposited in PubChem BioAssay by National Center for Advancing Translational Sciences (NCATS).
GALC G270D act – galactocerebrosidase G270D activity enhancement, cell-based; P54803; 145M-Twi-hGALC-G270D cells, HMU-beta-Gal fluorescence, 48 h; Potency, µM (top dose mostly 57.5 µM), most hits filed as activators; 0.1% of 45,000 active; note: 0% is about no effect; nearly all actives have a fitted effect of over 65% in size
Target sequence (P54803 whole entry G286D): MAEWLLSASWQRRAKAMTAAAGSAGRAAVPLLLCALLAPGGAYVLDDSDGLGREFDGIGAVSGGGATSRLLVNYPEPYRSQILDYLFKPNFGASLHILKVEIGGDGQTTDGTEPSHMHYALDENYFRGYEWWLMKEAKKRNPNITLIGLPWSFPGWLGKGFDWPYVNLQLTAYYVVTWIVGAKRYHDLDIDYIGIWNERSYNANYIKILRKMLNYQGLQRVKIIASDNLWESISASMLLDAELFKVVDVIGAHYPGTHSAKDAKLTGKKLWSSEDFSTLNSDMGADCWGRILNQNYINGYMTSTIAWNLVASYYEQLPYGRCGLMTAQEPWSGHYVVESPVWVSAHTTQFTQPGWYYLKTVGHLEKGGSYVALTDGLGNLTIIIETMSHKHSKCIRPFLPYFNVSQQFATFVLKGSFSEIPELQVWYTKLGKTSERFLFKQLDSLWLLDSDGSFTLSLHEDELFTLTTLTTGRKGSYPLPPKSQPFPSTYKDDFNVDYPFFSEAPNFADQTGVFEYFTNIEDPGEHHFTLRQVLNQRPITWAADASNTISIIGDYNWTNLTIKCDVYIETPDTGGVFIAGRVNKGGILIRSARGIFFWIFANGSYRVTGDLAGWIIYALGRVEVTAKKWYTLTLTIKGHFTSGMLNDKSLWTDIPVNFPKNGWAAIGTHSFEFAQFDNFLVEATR
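qHTS, 1536-well; 145M-Twi-hGALC-G270D cells (WT line also made) in DMEM/F12 + 10% FBS; compound incubation on live cells; HMU-β-gal 0.1 mM final, pH 5.2, NaTC; carbonate stop; fluorescence increase = enhanced residual activity.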
NTMT1 inh – NTMT1 methyltransferase inhibition. 2.5% of 59,000 active. NTMT1 MTase-Glo SAH luminescence, purified enzyme. Q9BV86. AID 1645870. Potency, µM (series often up to 114 µM), inactives show top-dose activity change, negative = inhibition, most hits filed as inhibitors;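 note: plate controls were DMSO vehicle for no effect and no enzyme for full effect; nearly all actives have a fitted effect of over 65% in size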
FH mod – Identification of activators of human fumarate hydratase by quantitative high-throughput screening. AID 1347055, 2019. 0.22% of 54,000 active. Potency, µM (titrated, usually from 79.9 µM), inactives show at the top dose activity change, negative = inhibition, hits mostly inhibitors. FH coupled MDH/diaphorase resazurin fluorescence, 15 min; note: % is set by controls: 0 for no effect and ±100 for the full control effect; the screen sought activators but most active calls are inhibition curves; nearly all actives have a fitted effect of over 45% in size
* hit, by the source's call; i = inactive; ? = inconclusive; nt = no result shown; ! = repeats disagree; [ ] = another dose, or the depositor's remark. The entries come from a sample that favours hits as a whole. Calls come from the whole dose curve; as a rule, active = well fitted curve in the direction sought with a large enough effect; inconclusive = small, poorly fitted or top-dose-only effect, or another doubt; inactive = no such curve, though single readings can be large; an effect the other way counts as inactive or inconclusive. Potency is the fitted concentration of half-maximal effect.

SMILES | GALC G270D act | NTMT1 inh | FH mod
CCOc1ccc(NC2SC(=O)N(Cc3ccccc3)C2=O)cc1 (stereo unspecified) | i | 2% | 40µM*[activator]
COc1cc2ncnc(Nc3cc(Br)c(O)c(Br)c3)c2cc1OC | nt | ? | -16%
CC(C)c1ccc(NC(=O)N2CCN(c3ccc(Cl)c(Cl)c3)CC2)cc1 | i | 6% | -21%
CC(CC1c2ccccc2CCc2ccccc21)CN(C)C (stereo unspecified) | i | 13µM* | 0%[53.3 µM]
Cc1ccc(-n2ncc3c(NCCCN4CCOCC4)ncnc32)cc1C | i | 50µM* | -5%
CCOc1ccc(CCNC(=O)c2cc3sccc3n2Cc2ccncc2)cc1OCC | nt | 6% | nt
CCN(CC)c1ccc(C(=C2C=CC(=[N+](CC)CC)C=C2)c2cc(S(=O)(=O)O)ccc2S(=O)(=O)[O-])cc1 | i | 28µM* | -23%[53.3 µM]
CC1(CCOC2OC(CO)C(O)C(O)C2O)CCC23OC2(C1)C(O)CC1C(C)(C(=O)O)CCCC13C (stereo unspecified) | nt | -3%[29.8 µM] | 19%[53.3 µM]
OC[C@@]1(O)CO[C@@H](OC[C@H]2O[C@@H](OCc3ccccc3)[C@H](O)[C@@H](O)[C@@H]2O)[C@@H]1O | nt | -8%[29.8 µM] | 8%[53.3 µM]
CCCn1c(-c2ccc(F)cc2)nc2c(NCCCCN(CC)CC)nc(C)nc21 | nt | -28% | nt
CCOc1cc2ncc(C#N)c(Nc3ccc(F)c(Cl)c3)c2cc1NC(=O)C=CCN(C)C | nt | 3.8µM* | 0%[53.3 µM]
O=C(/C=C/c1cccnc1)NCCCCC1CCN(C(=O)c2ccccc2)CC1 | nt | 15% | nt
CN1CCN(c2ccc(NC(=O)c3cccs3)cn2)CC1 | nt | 3%[57.5 µM] | nt
O=C(Nc1ccccc1-c1cn2c(CN3CCNCC3)csc2n1)c1cnc2ccccc2n1 | nt | 3.5µM*! | ?
CN1CCN(c2ccc(NC(=O)CN(C)Cc3c(O)ccc4ccccc34)cc2)CC1 | nt | -6%[57.5 µM] | nt
Cc1ccc(NC(=O)c2c(NC(=O)C(F)(F)F)sc3c2CCCCC3)cc1 | i | -25% | ?
O=C1SC(Nc2ccc(Cl)cc2)C(=O)N1Cc1ccccc1 (stereo unspecified) | i | -7% | 3%
CO[C@@H]1[C@@H](O[C@H]2O[C@@H](C)[C@H](O[C@@H]3C[C@](C)(O)[C@H](O)[C@@H](C)O3)[C@@H](N(C)C)[C@@H]2O)[C@@H](CC=O)C[C@@H](C)[C@@H](O[C@H]2CC[C@H](N(C)C)[C@H](C)O2)/C=C/C=C/C[C@@H](C)OC(=O)C[C@H]1O | nt | 5%[57.5 µM] | 10%
O=C(COc1ccc(Cl)cc1)Nc1sc2c(c1C(=O)Nc1cccc(Cl)c1)CCCC2 | i | 25µM* | 3%
CC(C)c1ccccc1-c1ncc(F)c(NCc2ccc(-c3cccnc3)cc2)n1 | nt | 2% | nt
Cc1noc(C)c1-c1ccc2ncnc(NCC3CCCCN3C)c2c1 (stereo unspecified) | nt | -2% | nt
CN1CCN(c2nc3c(S(=O)(=O)c4ccc(Cl)cc4)nnn3c3ccsc23)CC1 | i | 79µM* | -9%
CCC1CCCCN1CCCNC(=O)c1cc2c(Cl)nc3ccc(C)cc3c2s1 (stereo unspecified) | i | 28µM* | -15%
CCCCCCCCCCCCCCCC[N+](C)(C)CCN(Cc1ccc(OC)cc1)c1ncccn1 | i | 25µM* | -6%[53.3 µM]
Cc1ccc(NS(=O)(=O)c2ccc(C(=O)Nc3nc(-c4ccccc4)cs3)cc2)cc1 | nt | 7% | nt
SMILES | GALC G270D act | NTMT1 inh | FH mod
Cc1ccc(-c2cnn(CC(=O)NCCc3ccccc3)c(=O)c2)cc1 | nt | 3% | nt
NC[C@@H]1O[C@@H](O[C@@H]2[C@@H](O[C@@H]3O[C@H](CO)[C@@H](O)[C@H]3O)[C@H](O)[C@@H](N)C[C@H]2N)[C@@H](N)[C@H](O)[C@H]1O | nt | 2%[12.6 µM] | 0%[13.5 µM]
NS(=O)(=O)OC[C@@H]1C[C@@H](n2ccc3c(N[C@H]4CCc5ccccc54)ncnc32)C[C@@H]1O | nt | 40µM*! | 1%
CC(=O)OC1C=C(C(=O)O)C2(CO)CCC(C)C(C)(CCc3ccoc3)C2C1 (stereo unspecified) | nt | 10%[29.8 µM] | -1%[53.3 µM]
C=CC(=O)N1CC(N2CCN(C(=O)CNc3cc(C4CC4)c(Cl)cc3O)CC2)C1 | nt | 1%[57.5 µM] | 3%
COCCCOc1ccnc(CS(=O)c2nc3ccccc3[nH]2)c1C (stereo unspecified) | i | 18µM*! | 3%
CC(C)(O)c1ccc2c(c1)ncn2-c1cccc(-c2ccccc2C#N)c1 | nt | ? | 0%
Cc1ccc(-c2nn(C(C)(C)CNC(=O)c3ccncc3)c3ncnc(N)c23)cc1 | nt | 8% | nt
CN(C)c1ccc(O)c2c1C[C@H]1C[C@H]3[C@H](N(C)C)C(=O)C(C(N)=O)=C(O)[C@@]3(O)C(=O)C1=C2O | i | 79µM*! | -6%[53.3 µM]
CC(C)C(C)(C)C(C)(C)C(C)(C)S | i | 32µM* | 1%
Cn1c(=O)c2[nH]cnc2n(C)c1=O | i | 2% | 0%[53.3 µM]
CCS(=O)(=O)N1CCc2cc(C(=O)Nc3ccc(Br)cc3F)ccc21 | i | 89µM* | -6%
S=c1nc[nH]c2nc[nH]c12 | i | 25µM*! | -8%[53.3 µM]
Cc1cc(NS(=O)(=O)c2ccc(C(=O)NCc3ccc(Cl)c(Cl)c3)cc2)no1 | nt | -13% | nt
COc1cc(-c2cn(C)c(=O)c3cnccc23)c(OC)cc1CN(C)C | nt | 6% | nt
CCNC1(C(N)=O)CN(c2nc(C)nc3c(-c4ccc(Cl)cc4)c(-c4ccccc4Cl)nn23)C1 | nt | -27%[57.5 µM] | -6%
O=C(O)c1cccc(CN2C(=O)/C(=C(\c3ccccc3)c3ccc(Cl)cc3)c3ccccc32)c1 | nt | 28µM* | ?
CC1=C(C)C(=O)OC(C(C)C2C(O)CC3C4C5OC5C5(O)CC(OC6OC(CO)C(OC7OC(C)C(O)C(O)C7O)C(O)C6O)CC(O)C5(C)C4CCC32C)C1 (stereo unspecified) | nt | -5%[12.6 µM] | 10%[20.6 µM]
O=C(c1ccccc1)c1ccc2nc(NC(=O)c3csc(C4CCN(c5ncnc6ccsc56)CC4)n3)[nH]c2c1 | nt | 3%[57.5 µM] | -5%
COc1c(C)c(OCC=C(C)C)cc2c1COC2=O | nt | -7%[57.5 µM] | -4%
NC(=O)c1cc(S(=O)(=O)N2CCN(c3cccc(C(F)(F)F)c3)CC2)cs1 | i | 9% | -1%
O=c1c(O)c(-c2ccc(O)cc2)oc2cc(O)cc(O)c12 | nt | ? | -13%[53.3 µM]
COc1ccc(C(=O)Nc2nc(-c3ccccc3)cs2)c(OC)c1 | nt | 5%[57.5 µM] | nt
CC(C)c1ccccc1-c1nccc(NCc2ccc(-c3cccnc3)cc2)n1 | nt | 6% | nt
CNC(=O)C1=C(C)NC(Nc2nc3ccccc3o2)=NC1c1[nH]ncc1Cl (stereo unspecified) | nt | 12% | nt
CN(C)C(=O)NC1CCC(CCN2CCN(c3cccc(Cl)c3Cl)CC2)CC1 (stereo unspecified) | nt | 1%[12.6 µM] | 28%[13.5 µM]
CCCS(=O)c1ccc2nc(NC(=O)OC)[nH]c2c1 (stereo unspecified) | i | 50µM*! | 6%
